{
  "source": "PubChem BioAssay (NCI)",
  "note": "The panel holds about 83,000 compounds, 20% with a hit somewhere; the sample as a whole holds those more often.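 96-well plates, one dose, 48 hours. Percent growth reported; active if below 10.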 Unmarked numbers belong to inactive results. Active and inactive are the calls of the source.",
  "data": [
    {"tested_on": "SF-295 CNS", "test": "NCI-60 one-dose screen, 48 h (100 = growth as untreated, 0 = no growth, -100 = all killed)", "details": "10 µM", "values": [
      {"smiles": "COc1cc(C2CC(=O)Nc3c2c(C)nn3-c2nc3ccccc3[nH]2)cc(OC)c1O", "note": "(stereo unspecified)", "growth": "-34.2% (active)"},
      {"smiles": "CCCCC(CC#N)(CCC)CCC", "growth": "96.7%"},
      {"smiles": "COc1cc(C)c2sc3ccccc3c(=O)c2c1NCCN(C)C", "growth": "53.6%"},
      {"smiles": "O=C(CCl)N1c2ccccc2Sc2ccc3ccccc3c21", "growth": "-2.09% (active)"},
      {"smiles": "CCOC(=O)Nc1ccc2c(c1)C(=O)N(CC)c1ccccc1O2", "growth": "3.36% (active)"},
      {"smiles": "COc1ccc(/C=C(\\c2cc(OC)c(OC)c(OC)c2)c2nnc(-c3cccs3)o2)cc1", "growth": "73.4%"},
      {"smiles": "COc1ccc(-c2cc(/C=C/C(=O)c3ccc(N)cc3)[nH]n2)cc1OC", "growth": "41%"},
      {"smiles": "CCCCCCCCCCSC(=N)N", "note": "(tested in a mixture with another compound)", "growth": "94.4%"},
      {"smiles": "CC(=O)CS(C)(=O)=O", "growth": "115%"},
      {"smiles": "Nc1ccc2c(c1)Cc1cc(N)c(Cl)cc1-2", "growth": "99.1%"},
      {"smiles": "CCOC(=O)c1cc(-c2ccccc2)nc(N)n1", "growth": "93.8%"},
      {"smiles": "CCCOCC(O)CNCCN", "note": "(stereo unspecified)", "growth": "94.2%"},
      {"smiles": "O=C(Nc1ccc(OCc2nnc(-c3ccccc3)o2)c(F)c1)Nc1ccc(Cl)c(Cl)c1", "growth": "39.4%"},
      {"smiles": "Cc1[nH]nc2c(=S)[nH]c(=O)[nH]c12", "growth": "91%"},
      {"smiles": "CCC(OC(=O)CC(C)C)c1ccccc1", "note": "(stereo unspecified)", "growth": "94.7%"},
      {"smiles": "C/C=C\\COc1cc(C)c(Cl)cc1Cl", "growth": "99%"},
      {"smiles": "CC(=O)N(O)c1ccc(/C=C/c2ccccc2)cc1", "growth": "-26.7% (active)"},
      {"smiles": "CCOC(=O)c1c(C(F)(F)F)n([O-])c2ccc(OC)cc2[n+]1=O", "growth": "-36% (active)"},
      {"smiles": "NCCNc1ccc2cc(-c3nc4ccccc4[nH]3)c(=O)oc2c1", "growth": "98.2%"},
      {"smiles": "Nc1ccc(Sc2ccc3c4c2cccc4c(=O)n2c4ccccc4nc32)cc1", "growth": "12%"},
      {"smiles": "COc1cccc(C(=O)NNc2nc(N3CCOCC3)nc(N3CCN(C(c4ccccc4)c4ccccc4)CC3)n2)c1", "growth": "87.3%"},
      {"smiles": "C=CCN1C(=O)/C(=C\\c2ccc3c(c2)CCC3)SC1=S", "growth": "95.2%"},
      {"smiles": "COc1cccc(-c2nnc(COc3ccc(-c4nc5ccc(C)cc5[nH]4)cc3OC)o2)c1", "growth": "99.2%"},
      {"smiles": "CNC(=O)c1cc(Oc2ccc(NC(=O)Nc3ccc(Cl)c(C(C)(C)C)c3)c(F)c2)ccn1", "growth": "24.5%"},
      {"smiles": "CC(=O)/C(=C\\c1ccc(Cl)cc1)c1ccccc1", "growth": "-6.11% (active)"},
      {"smiles": "Cc1cc(C)c(C(=O)OC(C)CNC2CCCCC2)c(C)c1", "note": "(stereo unspecified)", "growth": "97.7%"},
      {"smiles": "CC(=O)Oc1ccc(C2=Cc3ccc(OC(C)=O)cc3OC2C)cc1", "note": "(stereo unspecified)", "growth": "69.9%"},
      {"smiles": "CC(=O)Nc1nc(C)c(C(=O)NNC=O)s1", "growth": "112%"},
      {"smiles": "CCCCC(=O)N(c1ccc(Nc2c3ccccc3nc3cc([N+](=O)[O-])ccc23)cc1)S(C)(=O)=O", "growth": "34.4%"},
      {"smiles": "O=C1/C(=C/c2ccc(O)cc2O)N=C2SCCCN12", "growth": "96.3%"},
      {"smiles": "Cc1ccc2c(c1)-c1cc(C)nn1-c1ccc(C#N)cc1O2", "growth": "67.2%"},
      {"smiles": "O=C(c1ccc(Cl)cc1)c1no[n+]([O-])c1C(=O)c1ccc(Cl)cc1", "growth": "83.8%"},
      {"smiles": "Nc1nsc(C(=O)c2ccc(O)cc2)n1", "growth": "99.4%"},
      {"smiles": "COc1ccc(C2=Cc3ccc(OC(C)=O)cc3OC2)cc1", "growth": "104%"},
      {"smiles": "Cc1nc2cc(-n3c(-c4ccc(F)cc4)nc4ccccc4c3=O)ccc2n1Cc1ccccc1", "growth": "47.1%"},
      {"smiles": "Cc1nnc2c3nnc(-c4ccc(Cl)cc4)n3c3ccccc3n12", "growth": "88.2%"},
      {"smiles": "Cc1cc(C)c2c(Nc3ncnc4c3sc3nc(C)cc(C)c34)n[nH]c2n1", "growth": "91.3%"},
      {"smiles": "CCCCNC(=O)Oc1ccc(/C(=C(\\C)c2ccc(OC)cc2)c2ccc(OCCN3CCCCC3)cc2)cc1", "growth": "12.5%"}
    ]},
    {"tested_on": "SF-539 CNS", "test": "NCI-60 one-dose screen, 48 h (100 = growth as untreated, 0 = no growth, -100 = all killed)", "details": "10 µM", "values": [
      {"smiles": "COc1cc(C2CC(=O)Nc3c2c(C)nn3-c2nc3ccccc3[nH]2)cc(OC)c1O", "note": "(stereo unspecified)", "growth": "72.8%"},
      {"smiles": "CCCCC(CC#N)(CCC)CCC", "growth": "100%"},
      {"smiles": "COc1cc(C)c2sc3ccccc3c(=O)c2c1NCCN(C)C", "growth": "66.7%"},
      {"smiles": "O=C(CCl)N1c2ccccc2Sc2ccc3ccccc3c21", "growth": "-60.9% (active)"},
      {"smiles": "CCOC(=O)Nc1ccc2c(c1)C(=O)N(CC)c1ccccc1O2", "growth": "4.79% (active)"},
      {"smiles": "COc1ccc(/C=C(\\c2cc(OC)c(OC)c(OC)c2)c2nnc(-c3cccs3)o2)cc1", "growth": "47.6%"},
      {"smiles": "COc1ccc(-c2cc(/C=C/C(=O)c3ccc(N)cc3)[nH]n2)cc1OC", "growth": "7.79% (active)"},
      {"smiles": "CCCCCCCCCCSC(=N)N", "note": "(tested in a mixture with another compound)", "growth": "83.4%"},
      {"smiles": "CC(=O)CS(C)(=O)=O", "growth": "109%"},
      {"smiles": "Nc1ccc2c(c1)Cc1cc(N)c(Cl)cc1-2", "growth": "95.9%"},
      {"smiles": "CCOC(=O)c1cc(-c2ccccc2)nc(N)n1", "growth": "94.5%"},
      {"smiles": "CCCOCC(O)CNCCN", "note": "(stereo unspecified)", "growth": "93.2%"},
      {"smiles": "O=C(Nc1ccc(OCc2nnc(-c3ccccc3)o2)c(F)c1)Nc1ccc(Cl)c(Cl)c1", "growth": "75.5%"},
      {"smiles": "Cc1[nH]nc2c(=S)[nH]c(=O)[nH]c12", "growth": "101%"},
      {"smiles": "CCC(OC(=O)CC(C)C)c1ccccc1", "note": "(stereo unspecified)", "growth": "98.4%"},
      {"smiles": "C/C=C\\COc1cc(C)c(Cl)cc1Cl", "growth": "104%"},
      {"smiles": "CC(=O)N(O)c1ccc(/C=C/c2ccccc2)cc1", "growth": "33.6%"},
      {"smiles": "CCOC(=O)c1c(C(F)(F)F)n([O-])c2ccc(OC)cc2[n+]1=O", "growth": "48.8%"},
      {"smiles": "NCCNc1ccc2cc(-c3nc4ccccc4[nH]3)c(=O)oc2c1", "growth": "94.2%"},
      {"smiles": "Nc1ccc(Sc2ccc3c4c2cccc4c(=O)n2c4ccccc4nc32)cc1", "growth": "48.5%"},
      {"smiles": "COc1cccc(C(=O)NNc2nc(N3CCOCC3)nc(N3CCN(C(c4ccccc4)c4ccccc4)CC3)n2)c1", "growth": "93.6%"},
      {"smiles": "C=CCN1C(=O)/C(=C\\c2ccc3c(c2)CCC3)SC1=S", "growth": "95.5%"},
      {"smiles": "COc1cccc(-c2nnc(COc3ccc(-c4nc5ccc(C)cc5[nH]4)cc3OC)o2)c1", "growth": "57.4%"},
      {"smiles": "CNC(=O)c1cc(Oc2ccc(NC(=O)Nc3ccc(Cl)c(C(C)(C)C)c3)c(F)c2)ccn1", "growth": "46.6%"},
      {"smiles": "CC(=O)/C(=C\\c1ccc(Cl)cc1)c1ccccc1", "growth": "-1.66% (active)"},
      {"smiles": "Cc1cc(C)c(C(=O)OC(C)CNC2CCCCC2)c(C)c1", "note": "(stereo unspecified)", "growth": "99.2%"},
      {"smiles": "CC(=O)Oc1ccc(C2=Cc3ccc(OC(C)=O)cc3OC2C)cc1", "note": "(stereo unspecified)", "growth": "28%"},
      {"smiles": "CC(=O)Nc1nc(C)c(C(=O)NNC=O)s1", "growth": "102%"},
      {"smiles": "CCCCC(=O)N(c1ccc(Nc2c3ccccc3nc3cc([N+](=O)[O-])ccc23)cc1)S(C)(=O)=O", "growth": "79.8%"},
      {"smiles": "O=C1/C(=C/c2ccc(O)cc2O)N=C2SCCCN12", "growth": "93.7%"},
      {"smiles": "Cc1ccc2c(c1)-c1cc(C)nn1-c1ccc(C#N)cc1O2", "growth": "69.1%"},
      {"smiles": "O=C(c1ccc(Cl)cc1)c1no[n+]([O-])c1C(=O)c1ccc(Cl)cc1", "growth": "98.5%"},
      {"smiles": "Nc1nsc(C(=O)c2ccc(O)cc2)n1", "growth": "92.9%"},
      {"smiles": "COc1ccc(C2=Cc3ccc(OC(C)=O)cc3OC2)cc1", "growth": "85.7%"},
      {"smiles": "Cc1nc2cc(-n3c(-c4ccc(F)cc4)nc4ccccc4c3=O)ccc2n1Cc1ccccc1", "growth": "-72.6% (active)"},
      {"smiles": "Cc1nnc2c3nnc(-c4ccc(Cl)cc4)n3c3ccccc3n12", "growth": "92.2%"},
      {"smiles": "Cc1cc(C)c2c(Nc3ncnc4c3sc3nc(C)cc(C)c34)n[nH]c2n1", "growth": "100%"},
      {"smiles": "CCCCNC(=O)Oc1ccc(/C(=C(\\C)c2ccc(OC)cc2)c2ccc(OCCN3CCCCC3)cc2)cc1", "growth": "5% (active)"}
    ]}
  ]
}
